Assay results reported in PubChem BioAssay.
Activity calls are given as the source filed them.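 The calls were made as follows, unless noted: active = fluorescence slope higher than the sample average by over 3 SD (cut at about -0.22 in these data, passing the limit was not always enough); inactive = the rest.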

What was measured:
[1] = inhibitors of TNFa-induced NFkB p65 translocation, primary screen, imaging, HUVEC, MLSMR starter and 10KST1 sets (AID 438;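 active = inhibition above 20% together with a positive visual image hit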;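 also: compound added about 3h40 before a 20 min TNFalpha stimulation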;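 as to inhibition: signal is the nuclear over cytoplasmic p65 intensity ratio per well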); details: HUVEC TNFa-induced p65 nuclear translocation; cell count: measured here: nuclei count (cytotoxicity indicator), at 2.08 µM; inhibition: at 2 µM, stronger effect = higher value, 0% TNFa-plus-vehicle, 100% no-TNFa wells
[2] = inhibitors of mutant huntingtin aggregation, primary screen, imaging, exon1htt(103Q)mCFP cells, high-content imaging (AID 483;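 active = visual image review flags a hit and inhibition of aggregation exceeds 20%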;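 also: compound exposure lasted 3 days before fixation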;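 as to nuclei count: percent of the per-plate median nuclei count of sample wells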); details: exon1htt(103Q)mCFP cell line, aggregate imaging, at 2 µM; inhibition of aggregation: stronger effect = higher value; nuclei count: measured here: cell count, toxicity
[3] = inhibitors of E-selectin induction by TNFa, primary screen, imaging, HUVEC, immunofluorescence, MLSMR starter and 10KST1 sets (AID 487;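 active = visually confirmed hit in the image check and inhibition above 20%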;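 as to inhibition: signal is fraction of cell area covered by stained E-selectin grains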;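 as to nuclei count: 100% = median nuclei count of all wells on the same plate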); details: HUVEC TNFalpha-induced E-selectin immunofluorescence imaging, at 2 µM; inhibition: stronger effect = higher value; nuclei count: measured here: cell number, toxicity
[4] = target: Voltage-gated potassium channel subunit beta-2 (Rattus norvegicus) (UniProt P62483); experiment: KvBeta enzyme negative modulators, primary screen, biochemical, NADPH fluorescence (AID 622); details: recombinant KvBeta, 4-cyanobenzaldehyde reduction, at 10 µM, stronger effect = higher value;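 also: slope of raw intensity against log time taken from 70 to 1610 s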
[5] = target: Voltage-gated potassium channel subunit beta-2 (Rattus norvegicus) (UniProt P62483); experiment: KvBeta positive modulators, primary screen, biochemical, NADPH fluorescence (AID 623;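 active = NADPH fluorescence slope more negative than the mean of all samples by about 3 SD, 99.7% confidence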;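 also: fluorescence intensity change per second fitted from 20 to 320 s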); details: Recombinant KvBeta, NADPH fluorescence decrease slope, 10 min; at 10 µM; stronger effect = lower value
[6] = target: Alpha-2C adrenergic receptor (Homo sapiens) (UniProt P18825); experiment: modulators of alpha2C/GIRK thallium flux, primary screen, cell-based, HEK293 alpha2C/GIRK1/2 (AID 624;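 active = fluorescence slope after compound addition differing from the mean of all screened samples at 99.7% confidence, in either direction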;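 also: slope of fluorescence ratio to pre-addition baseline per second over 15 to 24 s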); details: thallium flux BTC fluorescence, at 10 µM, actives lie on both sides
[7] = inhibitors of Sendai virus-induced IRF3 signaling, primary screen, TLR/RLR signaling modifier project, cell-based, Sendai virus stimulus, luciferase, 10K MLSCN set (AID 602276;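 active = inhibition at or above 50% at 10 µM; inactive = inhibition below 50%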;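 also: firefly luciferase from ISG56 promoter only with Renilla not read in this screen; 0% = Sendai virus plus DMSO and 100% = medium plus DMSO without virus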); details: HEK293 RL24 IRF3 luciferase reporter, at 10 µM, stronger effect = higher value
[8] = inhibitors of poly I:C-induced TLR3 signaling, primary screen, cell-based, poly I:C stimulus, luciferase, 10K MLSCN set (AID 602277;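 active = inhibition of the reporter signal at or above 50%; inactive = inhibition below 50%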); details: HEK293-TLR3 RL24 IRF3 luciferase reporter, at 10 µM, stronger effect = higher value

Alpha-2C adrenergic receptor (Homo sapiens), sequence (P18825 whole entry, looked up): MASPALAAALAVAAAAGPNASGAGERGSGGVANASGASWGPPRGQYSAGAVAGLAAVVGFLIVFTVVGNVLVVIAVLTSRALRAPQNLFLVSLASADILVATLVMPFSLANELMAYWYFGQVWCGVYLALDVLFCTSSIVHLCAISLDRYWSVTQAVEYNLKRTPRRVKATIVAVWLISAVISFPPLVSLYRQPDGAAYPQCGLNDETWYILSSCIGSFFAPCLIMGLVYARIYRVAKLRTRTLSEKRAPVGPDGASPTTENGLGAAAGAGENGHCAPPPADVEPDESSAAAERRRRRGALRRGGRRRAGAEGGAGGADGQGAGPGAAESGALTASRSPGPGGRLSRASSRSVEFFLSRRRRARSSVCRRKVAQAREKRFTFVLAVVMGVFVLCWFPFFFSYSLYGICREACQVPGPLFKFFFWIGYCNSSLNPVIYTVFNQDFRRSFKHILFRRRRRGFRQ
Voltage-gated potassium channel subunit beta-2 (Rattus norvegicus), sequence (P62483 whole entry, looked up): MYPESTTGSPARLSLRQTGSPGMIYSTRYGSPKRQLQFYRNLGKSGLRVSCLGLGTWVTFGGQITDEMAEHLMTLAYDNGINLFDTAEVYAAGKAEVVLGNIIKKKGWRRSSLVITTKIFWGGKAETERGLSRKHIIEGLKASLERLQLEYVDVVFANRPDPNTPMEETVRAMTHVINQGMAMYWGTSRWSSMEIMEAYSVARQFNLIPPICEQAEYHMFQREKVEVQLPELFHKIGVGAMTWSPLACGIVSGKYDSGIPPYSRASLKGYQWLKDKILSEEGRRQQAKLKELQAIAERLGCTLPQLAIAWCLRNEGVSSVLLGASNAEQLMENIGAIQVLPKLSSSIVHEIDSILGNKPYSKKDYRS

Structure (SMILES) | cell count [1] | inhibition [1] | inhibition of aggregation [2] | nuclei count [2] [%] | inhibition [3] | nuclei count [3] [%] | fluorescence slope [4] | NADPH fluorescence slope [5] | slope [6] | inhibition [7] | inhibition [8]
CC(C)(O)C1=NOC(c2ccccc2)C1 (stereo not drawn) | 647 | -6.5% (inactive) | -4.9% (inactive) | 98.5 | -43.3% (inactive) | 99.1 | -0.411 (inactive) | 1.7e-07 (inactive) | 0.00603 (inactive) | 6.77% (inactive) | 22.8% (inactive)
COc1ccc(C2/C(=C(/O)c3ccccc3)C(=O)C(=O)N2C)cc1 (stereo not drawn) | 424 | -0.5% (inactive) | 7.8% (inactive) | 106 | -25.9% (inactive) | 110 | -0.369 (inactive) | 4.1e-06 (inactive) | 0.00577 (inactive) | 14.9% (inactive) | 37.5% (inactive)
CN(C)c1ccc(NC(=O)c2ccncc2)c2ccccc12 | 315 | 2.7% (inactive) | 6.2% (inactive) | 94.4 | -88.6% (inactive) | 105 | -0.316 (inactive) | -5.4e-05 (inactive) | 0.00482 (inactive) | 15.4% (inactive) | 12% (inactive)
COc1cccc(-c2nnc(NC(C)=O)o2)c1 | 694 | 0.3% (inactive) | -16.5% (inactive) | 99.5 | -24.3% (inactive) | 118 | -0.407 (inactive) | -6.1e-05 (inactive) | 0.00477 (inactive) | -11% (inactive) | 6.47% (inactive)
Cc1ccc(S(=O)(=O)N2CCOCC(=O)NCCOCCNC(=O)COCC2)cc1 | 592 | 2.1% (inactive) | -15.3% (inactive) | 116 | -89.9% (inactive) | 108 | -0.622 (inactive) | -2.4e-05 (inactive) | 0.00426 (inactive) | 9.52% (inactive) | 9.55% (inactive)
N#CC1=C(N)S[C@H](C(=O)C23CC4CC(CC(C4)C2)C3)[C@H]1c1ccncc1 | 297 | 2.4% (inactive) | -16.4% (inactive) | 105 | -10.8% (inactive) | 111 | -0.482 (inactive) | -1.6e-05 (inactive) | 0.0041 (inactive) | 11.9% (inactive) | 23.4% (inactive)
CC(C)c1cc(C(=O)NCc2ccco2)no1 | 788 | 3.7% (inactive) | -21.5% (inactive) | 104 | -45.3% (inactive) | 106 | -0.586 (inactive) | -2.6e-05 (inactive) | 0.00624 (inactive) | -22.8% (inactive) | -50.6% (inactive)
Cc1ccc(S(=O)(=O)N2CCC(C(=O)NCCN3CCCCCC3)CC2)cc1 | 768 | -9.5% (inactive) | -2.1% (inactive) | 102 | -87.4% (inactive) | 110 | -0.456 (inactive) | -6.3e-05 (inactive) | 0.00469 (inactive) | 11.2% (inactive) | 32.9% (inactive)
O=C(NCc1cccnc1)c1ccc2c(c1)OCO2 | 415 | 10.5% (inactive) | -7.2% (inactive) | 103 | 4.1% (inactive) | 110 | -0.53 (inactive) | 3.1e-05 (inactive) | 0.00534 (inactive) | -28.8% (inactive) | -20% (inactive)
O=C1CCCCCN1CSc1nc2ccccc2s1 | 686 | -17.2% (inactive) | -3.1% (inactive) | 106 | 7.2% (inactive) | 97.6 | -0.433 (inactive) | -0.000138 (inactive) | 0.00664 (inactive) | 18.8% (inactive) | 27.7% (inactive)
CC(C)C(OC(=O)c1ccco1)C(=O)NCc1ccccc1 (stereo not drawn) | 489 | 5% (inactive) | -10.8% (inactive) | 108 | -122% (inactive) | 126 | -0.443 (inactive) | 2.2e-05 (inactive) | 0.00599 (inactive) | 11.3% (inactive) | 10.5% (inactive)
COc1cccc(C(=O)Nc2ncc3c(n2)CC(C)CC3=O)c1 (stereo not drawn) | 390 | 2.5% (inactive) | 3% (inactive) | 95.8 | -0.5% (inactive) | 88.1 | -0.592 (inactive) | -5.1e-05 (inactive) | 0.00534 (inactive) | -6.66% (inactive) | -7.05% (inactive)
N#CCCn1ccc(NC(=O)c2ccc(Cl)cc2)n1 | 444 | -6.3% (inactive) | 13.4% (inactive) | 100 | -23% (inactive) | 131 | -0.477 (inactive) | -6.3e-05 (inactive) | 0.00607 (inactive) | -18.1% (inactive) | -11.6% (inactive)
CCOC(=O)c1c(NC(=O)c2cccs2)sc(C)c1C | 396 | -6% (inactive) | -20% (inactive) | 102 | -107% (inactive) | 125 | -0.307 (inactive) | 1.4e-05 (inactive) | 0.00436 (inactive) | 12.5% (inactive) | 2.83% (inactive)
CC1(C)Cc2ccccc2C(N)=C1C#N | 331 | -0.8% (inactive) | 35.2% (active) | 71.1 | 9.4% (inactive) | 102 | -0.479 (inactive) | 2e-05 (inactive) | 0.00508 (inactive) | -11.4% (inactive) | -26.4% (inactive)
O=C1CC(N2CCN(c3cccc(C(F)(F)F)c3)CC2)C(=O)N1c1ccccc1 (stereo not drawn) | 622 | -1.5% (inactive) | -3.8% (inactive) | 117 | 64.7% (active) | 75.3 | -0.473 (inactive) | -1.5e-05 (inactive) | 0.00274 (inactive) | 7.76% (inactive) | 27.1% (inactive)
COc1ccc(Cl)cc1S(=O)(=O)N1CCN(c2ccc(F)cc2)CC1 | 657 | -1.1% (inactive) | -29.1% (inactive) | 101 | 36.7% (inactive) | 137 | -0.319 (inactive) | -1.3e-05 (inactive) | 0.00495 (inactive) | 46.4% (inactive) | 0.0275% (inactive)
O=C1NC(Cc2c[nH]c3ccccc23)C(=O)N1CCOc1ccccc1 (stereo not drawn) | 674 | 4.9% (inactive) | 3.1% (inactive) | 120 | -14.9% (inactive) | 138 | -0.429 (inactive) | -4.2e-05 (inactive) | 0.00422 (inactive) | 13.6% (inactive) | 19.7% (inactive)
CCN(CCNC(=O)CS(=O)(=O)Cc1nc(-c2cccc(OC)c2)oc1C)c1ccccc1 | 644 | -27.6% (inactive) | -16.4% (inactive) | 121 | -37.8% (inactive) | 107 | -0.53 (inactive) | -4e-05 (inactive) | 0.00529 (inactive) | 13.7% (inactive) | 20.1% (inactive)
c1ccc(Cc2nn3c(Cn4cnc5ccccc54)nnc3s2)cc1 | 415 | 1.4% (inactive) | 9.2% (inactive) | 80.7 | -19.6% (inactive) | 91.6 | -0.512 (inactive) | -5.6e-05 (inactive) | 0.00479 (inactive) | 15.8% (inactive) | -2.79% (inactive)
Clc1ccc(OCc2nc(-c3ccccn3)no2)c(Br)c1 | 814 | 1.8% (inactive) | 4.2% (inactive) | 95 | -1.9% (inactive) | 121 | -0.595 (inactive) | -8.6e-06 (inactive) | 0.00567 (inactive) | -31.1% (inactive) | -134% (inactive)
COc1ccccc1NC(=O)c1oc2ccccc2c1NC(=O)c1cc(OC)c(OC)c(OC)c1 | 582 | -7.6% (inactive) | -17.1% (inactive) | 85.7 | 25.8% (inactive) | 60.4 | -0.36 (inactive) | -9.5e-06 (inactive) | 0.00886 (inactive) | 36% (inactive) | 65.9% (active)
Cn1c(=O)c2c(nc(SCCCC#N)n2Cc2ccccc2F)n(C)c1=O | 601 | 4.5% (inactive) | -13.6% (inactive) | 109 | -51% (inactive) | 119 | -0.416 (inactive) | -2.8e-05 (inactive) | 0.00541 (inactive) | 12.9% (inactive) | 36.5% (inactive)
CCOC(=O)N(C)c1ccc(C(O)(C(F)(F)F)C(F)(F)F)cc1 | 601 | -8.6% (inactive) | -12.5% (inactive) | 105 | -58.6% (inactive) | 109 | -0.369 (inactive) | -6.4e-05 (inactive) | 0.0041 (inactive) | -1.35% (inactive) | 100% (active)
O=C(COC(=O)C12CC3CC(CC(O)(C3)C1)C2)N1CCN(S(=O)(=O)c2ccc(Cl)cc2)CC1 | 371 | 4.7% (inactive) | 0.7% (inactive) | 95.7 | -72.7% (inactive) | 97.2 | -0.33 (inactive) | -1.9e-05 (inactive) | 0.00661 (inactive) | 8.77% (inactive) | 18% (inactive)
CS(=O)(=O)N(CC(=O)N1CCc2ccccc2C1)c1ccc2c(c1)OCO2 | 262 | 1.6% (inactive) | 17% (inactive) | 97.2 | 14.1% (inactive) | 77.8 | -0.481 (inactive) | -5.5e-05 (inactive) | 0.00584 (inactive) | 11% (inactive) | 23.8% (inactive)
CCOC(=O)CC(=O)Nc1c(C)cc(C)cc1C | 270 | 7.5% (inactive) | 12.8% (inactive) | 87.4 | 6.5% (inactive) | 105 | -0.416 (inactive) | 6.4e-05 (inactive) | 0.00527 (inactive) | -9.54% (inactive) | 2.4% (inactive)
O=C(NCCN1CCCCCC1)c1ccc(CS(=O)(=O)c2ccc(Br)cc2)o1 | 591 | -0.5% (inactive) | -28.3% (inactive) | 98.6 | -63.4% (inactive) | 103 | -0.445 (inactive) | 1.2e-05 (inactive) | 0.00438 (inactive) | -15.7% (inactive) | 16.4% (inactive)
